Lassa entry inh = blocks Lassa virus binding to or entry into cells; 300,000 tested, 1.2% active; Lassa virus pseudotype entry inhibition, cell reporter; Potency, µM (series often up to 37.9 µM), hits mostly inhibitors; calls by dose curve; tested in HEK293 cells; also: nearly all actives have a fitted effect of over 50% in size
HCV inhibitor = inhibitors of hepatitis C virus infection | Huh7.5.1 HCVcc-Cre infection, luciferase reporter, 44 h | Potency, µM (highest dose often 41.8 µM), actives largely listed as inhibitors | 340,000 tested, 3.4% active
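Compounds are dispensed onto cells plated 4 h earlier at 1,000 per well, with HCVcc-Cre virus (about 0.5 moi) added next. Following 44 h of culture, luminescent signal is measured for 15 sec after 15 min with substrate at room temperature.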
Pf growth 96h = P. falciparum growth inhibition at 96 hour, primary screen for plastid delayed-death inhibitors | 320,000 tested, 6.9% active | P. falciparum luciferase reporter growth, 96 h | AID 504834 | Potency, µM (titrated, usually from 28.7 µM), most hits filed as inhibitors
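96 h incubation, 37 C, 5% CO2, of luciferase-reporter P. falciparum-infected RBCs (2% hematocrit, 0.05% parasitemia final) with test compounds; endpoint luminescence.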
Marburg entry inh = Marburg virus entry inhibition; AID 540276; Potency, µM (top dose mostly 37.8 µM), hits mostly inhibitors; Marburg virus pseudotyped entry inhibition, cell reporter; 300,000 tested, 1.8% active; calls by dose curve; tested in HEK293 cells
HCMV antiviral = inhibitors of human cytomegalovirus. HFF cells, HCMV-luciferase reporter, 72 h; active compounds read low. activity change, negative = inhibition, % at 57.5 µM. 410,000 tested, 4.5% active. AID 1259415; in the data active = activity change below about -60%; inconclusive = no clear call, values can overlap the other calls; inactive = above about -39%
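Steps: HFFs plated, 16 h 37C; compounds added; HCMV-luciferase added to MOI 1 PFU/cell; 72 h 37C; OneGlo reagent, 5 min room temperature; luminescence read, normalized to controls.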
Pf growth 48h = P. falciparum growth inhibition at 48 hours (one generation); 310,000 tested, 5.9% active; AID 504832; Potency, µM (series often up to 28.7 µM), actives largely listed as inhibitors; P. falciparum luciferase growth in erythrocytes, 48 h
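A one-generation exposure of luciferase-tagged malaria parasites in RPMI 1640/Albumax erythrocyte culture, 37 C and 5% CO2. Inhibition is inferred from decreased luminescence after adding detection reagent.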
Numbers stand for hits; 0 = inactive; ? = inconclusive; - = not tested or not shown. Sampled rows, rich in hits. Any-hit rate of the full collection: about 14%. Unless noted, calls follow the shape of the dose curve; as a rule, active = well fitted inhibition curve with a large enough effect; inconclusive = small, poorly fitted or top-dose-only effect, or another doubt; inactive = no such curve, though single readings can be large or run the other way.

SMILES	Lassa entry inh	HCV inhibitor	Pf growth 96h	Marburg entry inh	HCMV antiviral	Pf growth 48h
CCNc1nc(NCC)n2c(SCC(=O)N(CC)C3CCCCC3)nnc2n1	0	0	7.38µM	0	0	?
Cc1ccc(C(C)C)c(OCCSc2nc(-c3cccs3)nc3cc(=O)[nH]n23)c1	?	-	-	-	0	-
CCn1c(CSCc2ccccc2)n[nH]c1=S	0	0	?	0	-73	0
COc1ccc(NC(=S)NN2CCN(C)CC2)cc1OC	0	0	2.33µM	0	0	0
Cc1ccccc1NC(=O)NCCCN1CCN(C2CCCCC2)CC1	0	?	0	0	0	0
O=C(CCN1C(=O)c2ccccc2S1(=O)=O)NCc1ccco1	0	0	12µM	0	0	0
O=C(Nc1cc(Cl)c(Cl)cc1Cl)c1cccnc1	-	0	0	-	0	0
CC1=NN(c2nc3ccccc3[nH]2)C(=O)/C1=C/N(C)C	?	?	?	?	-	0
COc1ccc(OCCSc2ccc(S(=O)(=O)N3CCCC3)cn2)cc1	-	11µM	?	-	0	?
CCOC(=O)C1=C(C)NC(SCC(=O)OC)=C(C#N)C1c1ccc(C(=O)OC)cc1 (stereo not drawn)	0	0	0	0	0	?
CCOC(=O)c1c(NC(=O)C(Sc2ccccc2)c2ccccc2)sc(C(N)=O)c1C (stereo not drawn)	?	?	9.28µM	0	0	?
